Reference: PubChem BioAssay (Tox21)
Values joined by “and” are separate entries in the source; they are usually repeats but may differ in a detail not shown here. Equal entries are not always repeated. Results filed as inconclusive are left out. Some structures have more than one record in an assay (separate samples or runs), and their calls can disagree. Active and inactive are the calls of the source. Calls come from the whole dose curve; as a rule, active = well fitted cell-killing curve with a large enough effect in the repeat runs; inconclusive = weak or mixed curves, or effect the other way; inactive = no such curve, though single readings can be large or run the other way.

Assay: qHTS assay for identifying genotoxic compounds that show differential cytotoxicity against isogenic chicken DT40 cell lines with known DNA damage response pathways - Rev3 mutant cell line (AID 743014); note: nearly all actives have a fitted effect of over 55% in size
Settings: chicken DT40 Rev3-/- viability, CellTiter-Glo, 40 h; series mostly up to 68.4 µM; activity, negative = cytotoxicity: at the top concentration
From the text: National Center for Advancing Translational Sciences [NCATS]
NIH Chemical Genomics Center [NCGC]
U.S. Environmental Protection Agency [EPA]
National Institutes of Environmental Health Sciences [NIEHS]
National Toxicology Program [NTP]
U.S. Food and Drug Administration [FDA]
DNA repair pathways play a critical role in cellular homeostasis by repairing DNA damage induced by endogenous processes and xenobiotics. Isogenic chicken DT40 cell lines deficient in different DNA repair pathways can be used to identify genotoxic compounds and aid in characterizing the nature of the DNA damage induced. Two DNA repair-deficient cell lines with disrupted genes, Rad54/Ku70 or Rev3, were used to screen the Tox21 10K compound library. Possible genotoxicity was based on the presence of a significant increase in cytotoxicity in one or more of the DNA repair-deficient cell lines compared to that observed in the parental DNA repair-proficient cell line. CellTiter Glo viability assay (Promega, Madison, WI) was used to measure cell viability in these cells after compound treatment. This assay includes the data from the Rev3 mutant cell line.
Tox21 Assay Protocol Summary:
300 DT40 mutant cells in 5 uL/well were dispensed into white, solid-bottom 1536-well plates using a Multidrop Combi (ThermoFisher Scientific, Waltham, MA) dispenser. After the assay plates were incubated at 37 C/5% CO2 for approximately 0.5 hour, 23 nL of compounds dissolved in DMSO, positive controls or DMSO only was transferred into the assay plate by a pintool work station (Kalypsys, San Diego, CA). The assay plates were incubated at 37 C/5% CO2 for 40 hours. After 5 uL per well of CellTiter-Glo reagent was added into each well of the assay plates, the plates were incubated for 30 min at room temperature and the luminescence intensity of the plates was measured using a ViewLux (PerkinElmer, Shelton, CT) plate reader.
% is set by controls: 0 for no effect and ±100 for the full control effect; potency is the fitted concentration of half-maximal effect.

| SMILES | activity, negative = cytotoxicity | Potency |
| --- | --- | --- |
| CCOC(=O)[C@H](CCc1ccccc1)N[C@@H](C)C(=O)N1Cc2cc(OC)c(OC)cc2C[C@H]1C(=O)O | 2.47% (inactive) | – |
| C=O | – | inactive |
| CC(C)C[C@H](NC(=O)OCC1c2ccccc2-c2ccccc21)C(=O)O | -13.6% (inactive) | – |
| Cc1ncc(CO)c(CN)c1O | 8.15% (inactive) | – |
| CCNCCO | -28.4% (inactive) | – |
| CC1=C(CC(=O)O)c2cc(F)ccc2/C1=C\c1ccc(S(C)(=O)=O)cc1 | 2% (inactive) | – |
| O=C1CCCc2ccccc21 | 0.938% [at 95 µM] (inactive) | – |
| CC(CNC1CCCCC1)OC(=O)c1ccccc1 (stereo not given) | -6.5% [at 31.4 µM] (inactive) | – |
| O=C(O)[C@@H]1CSCN1 | -2.22% (inactive) | – |
| COc1ccccc1OCC(O)COC(N)=O (stereo not given) | 14% [at 31.4 µM] (inactive) | – |
| CN(CC1(C)CCCO1)S(=O)(=O)c1ccc(Cl)c(S(N)(=O)=O)c1 (stereo not given) | 9.77% (inactive) | – |
| Clc1cccc(-c2cc(Cl)cc(Cl)c2)c1 | -2.65% (inactive) | – |
| CC1(C)O[C@@H]2C[C@H]3[C@@H]4CCC5=CC(=O)CC[C@]5(C)[C@@]4(F)[C@@H](O)C[C@]3(C)[C@]2(C(=O)CCl)O1 | 6.99% [at 31.4 µM] (inactive) | – |
| Nc1ccc2ccccc2c1S(=O)(=O)O | 9.27% [at 95 µM] (inactive) | – |
| COc1cc(Cl)ccc1Cl | 1.06% [at 95 µM] (inactive) | – |
| C=CC(C)(O)CC/C=C(\C)CCC=C(C)C (stereo not given) | – | inactive and 4.33 µM (active) |
| C[C@]12C(=O)OC(=O)[C@H]1[C@H]1C=C[C@@H]2C1 | 0.422% [at 95 µM] (inactive) | – |
| CCOC(=O)C1CC(=O)C(=C(O)C2CC2)C(=O)C1 (stereo not given) | -17.6% (inactive) | – |
| CCCN(CCC)C(=O)C(CCC(=O)O)NC(=O)c1ccccc1 (stereo not given) | 3.05% (inactive) | – |
| OCCN(CCO)c1ccccc1 | -12.2% (inactive) | – |

| SMILES | activity, negative = cytotoxicity | Potency |
| --- | --- | --- |
| COc1ccc(S(=O)(=O)Nc2nnc(CC(C)C)s2)cc1 | – | inactive |
| CN1[C@@H]2CC[C@H]1CC(OC(=O)c1c[nH]c3ccccc13)C2 (stereo not given in full) | 0.0616% (inactive) | – |
| O=C(C(Cl)Cl)N1CCOC12CCCCC2 | – | 6.86 µM (active) |
| O=C(O)[C@@H](O)[C@H](O)[C@H](O)[C@@H](O)C(=O)O | 0.737% (inactive) | – |
| O=C1CCN(c2ccccc2)N1 | – | 68.8 µM (active) |
| CC(C)(CO)[C@@H](O)C(=O)NCCC(=O)O | – | inactive |
| CC(C)C(=O)OC/C=C/c1ccccc1 | -24.1% (inactive) | – |
| COC(=O)C(C)O (stereo not given) | 5.86% [at 95 µM] (inactive) | – |
| CO[C@@]1(NC(=O)CSCC#N)C(=O)N2C(C(=O)O)=C(CSc3nnnn3C)CS[C@@H]21 | 2.31% (inactive) | – |
| CC(=O)Nc1ccc(C)c(Cl)c1 | -28.4% (inactive) | – |
| NCCC(O)(P(=O)(O)O)P(=O)(O)O | 1.62% (inactive) | – |
| CN(C)C(=O)NC1(c2ccccc2)CCN(CCC[C@]2(c3ccc(Cl)c(Cl)c3)CCCN(C(=O)c3ccccc3)C2)CC1 | – | 14.6 µM (active) |
| Cc1nc(-c2ccccn2)ncc1C(=O)Nn1cc(C)c2cc(F)ccc21 | – | 61.1 µM (active) |
| CC(C)O | – | inactive |
| O=c1[nH]cnc2c1ncn2[C@@H]1O[C@H](CO)[C@@H](O)[C@H]1O | 14% (inactive) | – |
| CCc1nnc(NS(=O)(=O)c2ccc(N)cc2)s1 | 2.6% (inactive) | – |
| Cc1cc(NS(=O)(=O)c2ccc(N)cc2)nc(C)n1 | 15.7% (inactive) | – |
| NC1=NCC2c3ccccc3Cc3ccccc3N12 (stereo not given) | – | 26.6 µM (active) |
| Oc1ccccc1C=NCc1ccccc1 | -3.78% (inactive) | – |
| COC(=O)c1ccc(OC)cc1 | -6.64% (inactive) | – |
